Hits are enriched below; roughly 1.3% of the tested compounds scored in any of these assays.
LRH-1 inv ag – NR5A2 inverse agonism in reporter assay | inhibition, % at 3.6 µM | actives 0.13% (n = 360,000) | O00482 | HEK293T StAR-luciferase reporter, LRH-1 transfected, 24 h;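 active means inhibition above the mean inhibition of all tested compounds plus 3 SD, cut at about 73% in these data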
NCOA2 inhibitor – human SRC2 (NCOA2) inhibition; Q15596; HEK293 GAL4-SRC2 luciferase reporter, luminescence; inhibition, % at 9 µM; actives 0.17% (n = 370,000); AID 651957;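 active means inhibition above the mean inhibition of all tested compounds plus 3 SD, set per campaign, cut at about 52% in these data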
SRC3 inh – inhibitors of human steroid receptor coactivator 3 (SRC3). Q9Y6Q9. inhibition, % at 3.6 µM. AID 588352. actives 0.17% (n = 360,000). HEK293 GAL4-SRC3 luciferase reporter, luminescence;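 active means inhibition above a per-campaign cutoff, the mean of all compounds plus 3 SD, cut at about 60% in these data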;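 further: higher means less SRC3-driven luciferase light from the GAL4 reporter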
NCOA1 inh – inhibitors of human steroid receptor coactivator 1 (SRC1); Q15788; HEK293 GAL4-SRC1 luciferase reporter, luminescence; inhibition, % at 3.6 µM; actives 0.12% (n = 360,000);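 active means inhibition above the campaign mean plus 3 SD, with each screening campaign given its own cutoff, cut at about 60% in these data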
Gli-Sufu block – Gli-Sufu pathway antagonism; Sufu-KO-LIGHT fibroblasts, Gli luciferase reporter luminescence; inhibition, % at 5 µM; actives 0.74% (n = 340,000);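 active means inhibition above about 55%, limit read from the data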
NR2F2 inh – blocks human COUP-TFII nuclear receptor; P24468; HEK293T NGFI-A luciferase reporter, luminescence; inhibition, % at 8.6 µM; actives 0.7% (n = 370,000); AID 686940;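 active means inhibition above a per-plate cutoff, mean inhibition of test wells between control levels plus 3 SD, cut at about 38% in these data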;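 further: cells cotransfected with COUP-TFII expression vector driving the NGFI-A reporter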
Target sequence (P24468 whole entry, looked up): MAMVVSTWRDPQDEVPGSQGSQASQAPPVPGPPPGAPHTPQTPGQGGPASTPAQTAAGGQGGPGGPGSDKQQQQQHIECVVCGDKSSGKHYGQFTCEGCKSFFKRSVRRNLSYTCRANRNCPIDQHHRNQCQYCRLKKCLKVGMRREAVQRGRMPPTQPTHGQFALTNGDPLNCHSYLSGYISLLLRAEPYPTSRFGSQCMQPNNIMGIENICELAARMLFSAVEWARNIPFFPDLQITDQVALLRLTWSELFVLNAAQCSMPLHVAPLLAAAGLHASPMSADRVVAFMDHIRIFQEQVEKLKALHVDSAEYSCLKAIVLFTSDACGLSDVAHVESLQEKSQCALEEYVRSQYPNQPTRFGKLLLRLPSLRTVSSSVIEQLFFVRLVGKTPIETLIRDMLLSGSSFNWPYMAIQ
Gal4-VP16 ctr – VP16 inhibition counter-screen for COUP-TFII. AID 687007. HEK293 Gal4-VP16 luciferase reporter, luminescence. inhibition, % at 8.5 µM. actives 25% (n = 2,500). shares compounds with NR2F2 inh; in the data active means inhibition above about 13%
COUP-TFII conf – COUP-TFII (NR2F2) inhibition, confirmation assay; shares compounds with NR2F2 inh; HEK293 NGFI-A luciferase reporter, luminescence; inhibition, % at 8.5 µM; actives 45% (n = 2,500);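 active means mean inhibition over three repeats above a set limit taken from the earlier primary screen, cut at about 38% in these data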
Each line names hits and unclear results; the compound was inactive in the other large screens (follow-up assays come after a bar, where shown); ! = not confirmed by another sample.

CCOC(=O)N1CCN(Cc2ccc(O)c3ncccc23)CC1	none (no result: LRH-1 inv ag, SRC3 inh, NCOA1 inh)
COc1ccc(CNC(=O)c2cccc3c(-c4ccc(F)c(F)c4)coc23)cc1OC	none (no result: NCOA2 inhibitor, Gli-Sufu block, NR2F2 inh)
Cc1ccc(-n2nc3c(=O)n(C(C)C(=O)NCCC4=CCCCC4)nc(C)c3c2C)cc1 (stereo not drawn)	NR2F2 inh 71.0 | Gal4-VP16 ctr inactive | COUP-TFII conf 61.9
COC(=O)CCn1nnc(-c2ccc(C(C)C)cc2)n1	NCOA2 inhibitor 85.7, Gli-Sufu block 56.7, NR2F2 inh 86.1 | Gal4-VP16 ctr 83.1 | COUP-TFII conf 86.6
CCOc1ccc(CCNC(=O)c2cc3sccc3n2Cc2ccccc2)cc1OCC	NR2F2 inh 40 (no result: LRH-1 inv ag, NCOA2 inhibitor, SRC3 inh, NCOA1 inh, Gli-Sufu block) | Gal4-VP16 ctr inactive | COUP-TFII conf inactive
Cc1cc2c(NCc3ccccc3)ncnc2s1	NR2F2 inh 49 | Gal4-VP16 ctr inactive | COUP-TFII conf inactive
Cc1ccc(C(=S)N2CCN(Cc3ccccc3)CC2)cc1	none
O=C(O)c1ccc(CSc2nnc(COc3ccccc3)o2)cc1	none
COc1ccc(C(=O)Nc2ccc(S(=O)(=O)N(C)c3ccccc3)cc2)cc1	none
CC(C)C[C@H]1COc2cc(Br)ccc2S(=O)(=O)N1Cc1cn(Cc2ccc(Cl)cc2)nn1	none (no result: LRH-1 inv ag, SRC3 inh, NCOA1 inh, Gli-Sufu block)
c1cc2c(cc1C1=NNC(=NC3CC3)SC1)OCCO2	NCOA2 inhibitor 61, SRC3 inh 66, Gli-Sufu block 77, NR2F2 inh 46 | Gal4-VP16 ctr 52 | COUP-TFII conf 76
O=C(Nc1nc(-c2ccc(S(=O)(=O)N3CCCCCC3)cc2)cs1)c1cccs1	NR2F2 inh 55.5 | Gal4-VP16 ctr inactive | COUP-TFII conf inactive
COc1ccc(-c2csc(NC(=O)C3CCN(C(=O)c4ccc(F)cc4)CC3)n2)cc1OC	NR2F2 inh 55.1 | Gal4-VP16 ctr inactive | COUP-TFII conf inactive
COc1ccccc1-[n+]1c(C)cc(/C=C2\Sc3ccccc3N2C)cc1C	LRH-1 inv ag 84, SRC3 inh 69, NCOA1 inh 62, Gli-Sufu block 85, NR2F2 inh 82 | Gal4-VP16 ctr inactive | COUP-TFII conf 89
CC1(C)CC(=O)c2sc(N3CCCCC3)nc2C1	none
CCNC(=O)C1(C)CCCN(C(=O)c2ccc3c(c2)C(C)(C)CCC3(C)C)C1 (stereo not drawn)	NR2F2 inh 39 (no result: Gli-Sufu block) | Gal4-VP16 ctr inactive | COUP-TFII conf inactive
CC(=O)Nc1ccc(NC(=O)CSc2nnc(-c3n[nH]c4c3CCC4)n2N)cc1	none (no result: LRH-1 inv ag, SRC3 inh, NCOA1 inh, Gli-Sufu block)
O=C(CCCc1nc2ccccc2s1)Nc1nccs1	none
Cc1cc(C(=O)COC(=O)c2ccccc2O)c(C)n1CC1CCCO1 (stereo not drawn)	LRH-1 inv ag 91.2, NCOA2 inhibitor 89.3, SRC3 inh 88.4, NCOA1 inh 89.9, Gli-Sufu block 57.6, NR2F2 inh 96.6 | Gal4-VP16 ctr 89.4 | COUP-TFII conf 105.4
O=C(C(=O)N1CCC(CNS(=O)(=O)c2ccc(OC(F)(F)F)cc2)CC1)c1cc2ccccc2o1	none (no result: LRH-1 inv ag, SRC3 inh, NCOA1 inh, Gli-Sufu block)
COC(=O)CC[C@@H](/C=C/C(=O)OC(C)(C)C)Sc1ccc(C(C)(C)C)cc1	none (no result: LRH-1 inv ag, SRC3 inh, NCOA1 inh, Gli-Sufu block)
CCOC(=O)/C=C1\CN(Cc2cc(OC)c(OC)c(OC)c2)S(=O)(=O)c2ccccc21	none
Cc1cccc(-c2sc(Nc3ccccc3)n[n+]2-c2ccc(F)cc2)c1	none
C(C#CCCCCCCCCC[n+]1ccccc1)#CCCCCCCCCC[n+]1ccccc1	LRH-1 inv ag 84.7, SRC3 inh 64.5!, Gli-Sufu block 87.2, NR2F2 inh 64.9 | Gal4-VP16 ctr 16.1 | COUP-TFII conf inactive
Fc1ccc(-n2cc(-c3ccccc3)[n+]3c2SCC3)cc1	none
CCCN1C=CC(=C2C(=O)c3ccccc3C2=O)C=C1	NCOA2 inhibitor 85, SRC3 inh 67, Gli-Sufu block 79, NR2F2 inh 85 | Gal4-VP16 ctr 73 | COUP-TFII conf 85
C=CC[n+]1c(-c2ccc(Cl)cc2Cl)csc1Nc1c(C)n(C)n(-c2ccccc2)c1=O	NR2F2 inh 45.7 | Gal4-VP16 ctr inactive | COUP-TFII conf 40.5
CC(=O)Nc1ccc(S(=O)(=O)N2CC3(C)CC2CC(C)(C)C3)cc1 (stereo not drawn)	none
FC(F)(F)c1nc(-c2ccncc2)ncc1-c1nnnn1-c1ccccc1	none
C#CCNC(=O)C[C@H]1C[C@@]2(C(=O)OC)C(=C[C@H](C(C)C)O[C@@H]2C2CC2)N(CCc2ccc(OC)c(OC)c2)C1=O	none (no result: LRH-1 inv ag, SRC3 inh, NCOA1 inh, Gli-Sufu block)
O=C(Nc1ccc(Cl)c(Cl)c1)c1cccc(S(=O)(=O)NCc2cccnc2)c1	NR2F2 inh 53 | Gal4-VP16 ctr inactive | COUP-TFII conf inactive
O=C(Nc1nonc1NC(=O)c1cccs1)c1cccs1	NR2F2 inh 49 | Gal4-VP16 ctr inactive | COUP-TFII conf inactive
COCCn1c(C)cc(C(=O)CSc2ccc3ccccc3n2)c1C	none
COc1cc(C(C)=O)ccc1OCC(=O)Nc1ccc(C)c(S(=O)(=O)N2CCCCCC2)c1	NR2F2 inh 47 | Gal4-VP16 ctr inactive | COUP-TFII conf inactive
COc1ccc(C2CC(=O)C(c3ccc4ccccc4c3)=CN2Cc2ccccc2)cc1 (stereo not drawn)	none (no result: LRH-1 inv ag, SRC3 inh, NCOA1 inh, Gli-Sufu block)
CC(CNC(=O)[C@H]1O[C@@H](n2cnc3c(=O)[nH]c(N)nc32)[C@H](O)[C@@H]1O)c1ccccc1 (stereo partly drawn)	none (no result: LRH-1 inv ag, SRC3 inh, NCOA1 inh, Gli-Sufu block)
COc1ccc(-c2nc(-c3ccccn3)no2)cc1	NCOA2 inhibitor 75, SRC3 inh 69, Gli-Sufu block 69, NR2F2 inh 83 | Gal4-VP16 ctr 60 | COUP-TFII conf 81
NC(=O)c1ccsc1NC(=O)c1ccc(S(=O)(=O)N2CCCc3ccccc32)cc1	NR2F2 inh 38.2 | Gal4-VP16 ctr inactive | COUP-TFII conf inactive
Cc1nc2ccc(NC(=O)c3cccs3)cc2c(=O)n1Cc1ccc(Cl)cc1	NR2F2 inh 59 | Gal4-VP16 ctr inactive | COUP-TFII conf 46
FC(F)(F)c1ccc(Cn2ccc3ccc(-c4ccc5ccn(Cc6ccc(C(F)(F)F)cc6)c5c4)cc32)cc1	none (no result: LRH-1 inv ag, SRC3 inh, NCOA1 inh, Gli-Sufu block)
O=c1oc(-c2ccccc2)cc2ccccc12	none (no result: Gli-Sufu block)
CC(=O)OC[C@]12CC[C@H]3[C@@](C)(CC[C@H]4C(C)(C)CCC[C@]34C)[C@@H]1CC(C1=CC(=O)OC1O)O2 (stereo partly drawn)	LRH-1 inv ag 103, NCOA2 inhibitor 80, SRC3 inh 85, NCOA1 inh 80, NR2F2 inh 82 (no result: Gli-Sufu block) | Gal4-VP16 ctr 93 | COUP-TFII conf 105
CCCCN1C(C)=CC(=C2C(=O)c3ccccc3C2=O)C=C1C	none
COC(=O)C1=C(C)N(Cc2ccccc2C(F)(F)F)C(=NCc2ccc(C(F)(F)F)cc2)NC1CCc1ccccc1 (stereo not drawn)	none (no result: LRH-1 inv ag, SRC3 inh, NCOA1 inh, Gli-Sufu block)
CC1CC(C)C(=O)C(C(CC2CC(=O)NC(=O)C2)OC(=O)CC(=O)c2ccccc2)C1 (stereo not drawn)	LRH-1 inv ag 98, NCOA2 inhibitor 54, SRC3 inh 85, NCOA1 inh 80, NR2F2 inh 71 | Gal4-VP16 ctr inactive | COUP-TFII conf 50
COc1cc(-c2coc3c(C(=O)NCc4ccc(N(C)C)cc4)cccc23)ccc1O	none (no result: Gli-Sufu block)
COc1ccc(CCNC(=S)N2CCC(C(=O)c3ccc(F)cc3)CC2)cc1OC	NR2F2 inh 43 | Gal4-VP16 ctr inactive | COUP-TFII conf inactive
